Data on 14 compounds can be found in PubChem BioAssay (NCI).

SMILES strings stand for the structures. Where “and” joins values, the source holds several entries; their conditions need not be identical. Equal entries are not always repeated. The panel holds about 83,000 compounds, 20% with a hit somewhere; the sample as a whole holds those more often.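 Interpretation: 100, growth as untreated; towards 0, rising growth inhibition; 0, no net growth; 0 to -100, cell death. Compounds scoring below 10 were considered active.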 Calls of active or inactive are those of the source.

For this assay, the system named is HL-60(TB) leukemia. The assay is described as follows: NCI-60 one-dose screen, 48 h (100 = growth as untreated, 0 = no growth, -100 = all killed). To be noted: 10 µM unless noted.
On to `O=C(O)c1ccc(-n2cc(CNc3ccc(Oc4ccccc4)cc3)c(-c3ccccc3)n2)cc1`, for which the growth was 92.5% (inactive).

As to `COc1ccc2nc3ccccc3c(NCCNCCO)c2c1`, the growth is 6.15% (active).

As to `COc1ccccc1C(C)=O`, the growth was 105% (inactive) and 102% (inactive).

For the compound `CCCCCCNC(=O)Oc1ccc(/C(=C(\C)c2ccc(Cl)cc2)c2ccc(OCCN3CCCCC3)cc2)cc1`, the growth was -18.5% (active).

In the case of `COc1cc(-c2nn(-c3cccc(NC(=O)CN4CCOCC4)c3)cc2-c2cccnc2)ccc1Cl`, the growth was 84% (inactive).

As to `OCC(O)C(O)CC1SCCS1` (centres undefined), the growth was 46% (inactive).

Take `O=C(Cc1ccccn1)C(F)(F)C(F)(F)C(F)(F)F`: the growth is 105% (inactive).

`Nc1nc(Cl)nc2c1ncn2C1OC(CO)C(O)C1O` (centres undefined): the growth is -20.7% (active) and -3.23% (active).

Consider `O=C1NC(c2ccc(F)cc2)N=C2C(c3ccccc3)=NOC12` (centres undefined), for which the growth is 101% (inactive).

As to `O=C1NC(=O)C2(CCCC2C(=O)O)N1` (centres undefined), the growth is 97.1% (inactive).

On to `COc1cc(C(=O)c2ccc3c(c2)OCO3)cc(OC)c1OC`, for which the growth is 1.04% (active) and 22.6% (inactive).

On to `COc1ccc(Cl)cc1Nc1nc(C(F)(F)F)ccc1C(=O)N/N=C/c1cc(OC)c(OC)c(OC)c1`, for which the growth was -32.3% (active).

Regarding `c1ccc(Cc2nn3cc(-c4ccccc4)nc3s2)cc1`, the growth is 68% (inactive).

In the case of `C=C(C)[C@@H]1CC[C@]2(C(=O)O)CC[C@]3(C)[C@H](CC[C@@H]4[C@@]5(C)C/C(=C/c6ccc(OC)cc6)C(=O)C(C)(C)[C@@H]5CC[C@]43C)[C@@H]12`, the growth is 2.12% (active).
